A number with no mark means an inactive call. Active and inactive are the calls of the source. Cut-off read from the data, not from the text of the source: active = log2 fold change growth below about -1.8; inactive = the rest.

The assay can be described thus: anthelmintic activity against nematode growth – whole organism, log2 fold change (AID 1259336).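 Note: growth scored by imaging after five days at 20 °C.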 As to conditions: C. elegans growth, anthelmintic screen; active compounds read low.
`C[C@H](c1ccc2c(c1)CCCC2)N(C)c1ncc2c(N)nc(N)nc2n1`: the log2 fold change growth is 0.0756.

As to `CN1CCN(c2nccc3[nH]c(-c4cccc(F)c4)cc23)CC1`, the log2 fold change growth is -0.0356.

For the compound `NC(N)=Nc1ccc(-c2ccc(-c3ccc(N=C(N)N)c(Cl)c3)o2)cc1Cl`, the log2 fold change growth was -0.555.

Turning to `O=C(COc1cccc(F)c1)Nc1nc(-c2ccccn2)cs1`, the log2 fold change growth was -0.223.

As to `C[C@H](Oc1cccc(Cl)c1)C(=O)Nc1ccc2oc(-c3ccncc3)nc2c1`, the log2 fold change growth is 0.206.

For the compound `Nc1ncnc2c1c(Cc1cccc3ccccc13)nn2CC1CCNCC1`, the log2 fold change growth was -0.11.

Turning to `Nc1ccc(C(=O)Nc2ccc(-c3nc4ccccc4o3)cc2)cc1`, the log2 fold change growth was -7.04 (active).

On to `C[C@H](C(N)=O)N1CCCC[C@H]1c1ccc(OCc2cccc(F)c2)cc1`, for which the log2 fold change growth was -0.0659.

Consider `CNc1nnc(Sc2cnn(-c3ccccc3)c(=O)c2Cl)s1`, for which the log2 fold change growth is -0.948.

Values taken from PubChem BioAssay AID1259336 (Sattelle Laboratory, UCL Respiratory, Division of Medicine, …, 2017).
